Marburg entry inh: inhibitors of Marburg virus binding or cell entry; Marburg virus pseudotyped entry inhibition, cell reporter; Potency, µM (titrated, usually from 37.8 µM), inactives show top-dose activity change, negative = inhibition, usual class: inhibitors; hit rate 1.8% among 300,000; AID 540276; calls by dose curve; tested in HEK293 cells; note: potency is the fitted concentration of half-maximal effect; % is set by controls: 0 for no effect and ±100 for the full control effect
HCMV antiviral: blocks human cytomegalovirus replication; activity change, negative = inhibition, % at 57.5 µM; hit rate 4.5% among 410,000; HFF cells, HCMV-luciferase reporter, 72 h; stronger effect = lower value; in the data active = activity change below about -60%; inconclusive = no clear call, values can overlap the other calls; inactive = above about -39%; note: % is set by controls: 0 for no effect and ±100 for the full control effect
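HFF cells seeded 16 h at 37C, treated with compounds, infected with luciferase-reporter HCMV at MOI 1 PFU/cell; luciferase read at 72 h post infection, normalized to buffer-only and Salinomycin controls.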
Lassa entry inh: blocks Lassa virus binding to or entry into cells. Lassa virus pseudotype entry inhibition, cell reporter. Potency, µM (highest dose often 37.9 µM), inactives show at the top dose activity change, negative = inhibition, most hits filed as inhibitors. hit rate 1.2% among 300,000; calls by dose curve; tested in HEK293 cells; note: potency is the fitted concentration of half-maximal effect; % is set by controls: 0 for no effect and ±100 for the full control effect; nearly all actives have a fitted effect of over 50% in size
FMDV antiviral: blocks foot and mouth disease virus; FMDV antiviral cell-based qHTS; Potency, µM (highest dose often 57.9 µM), without a hit: at the highest dose activity change, negative = inhibition, hits mostly inhibitors; hit rate 1.2% among 410,000; calls by dose curve; tested in HEK293T cells; note: read-out not given here; potency is the fitted concentration of half-maximal effect; % is set by controls: 0 for no effect and ±100 for the full control effect; nearly all actives have a fitted effect of over 45% in size
SARS PLP yeast: SARS-CoV PLP inhibition in yeast; S. cerevisiae expressing SARS-CoV PLpro, growth rescue; Potency, µM (doses to about 32.9 µM), for inactives: at the highest dose activity, positive = growth rescue, most hits filed as activators; hit rate 0.19% among 330,000; calls by dose curve; note: potency is the fitted concentration of half-maximal effect; 0% is about no effect; nearly all actives have a fitted effect of over 55% in size
HCV inh: HCV inhibition; Huh7.5.1 HCVcc-Cre infection, luciferase reporter, 44 h; Potency, µM (titrated, usually from 41.8 µM), inactives show at the top dose activity change, negative = inhibition, actives largely listed as inhibitors; hit rate 3.4% among 340,000; AID 651820; active = well fitted inhibition curve with a large enough effect; inconclusive = small, poorly fitted or top-dose-only effect, or another doubt; inactive = no such curve, though single readings can be large or run the other way; note: potency is the fitted concentration of half-maximal effect; % is set by controls: 0 for no effect and ±100 for the full control effect
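A cell-based infection assay in which seeded cells (1,000 per well) receive test compound after 4 h, are inoculated with HCVcc-Cre at approximately 0.5 moi, and are incubated 44 h before luminescence detection.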
An asterisk follows results filed as active; ! = not active in a repeat; [ ] = remark or other dose. The list is not random: actives were taken first. Their share in the collection is about 8%.

`CC(Oc1ccc(Cl)cc1Cl)c1nc(-c2ccc(NC(=O)c3cccnc3)cc2)no1` (stereo unspecified) gave Marburg entry inh 11.2µM*, HCMV antiviral -72.3*, Lassa entry inh inconclusive, FMDV antiviral 28.2µM*, SARS PLP yeast -3.1% and HCV inh 11.2µM*!.
`CNS(=O)(=O)c1cnccc1N1CCN(c2cccc(Cl)c2)CC1` gave Marburg entry inh 0.5%, HCMV antiviral -15.0, Lassa entry inh 4.7%, FMDV antiviral -28.7% and HCV inh -6.1%.
Screening Cc1ccc2c(c1)N(C)/C(=C/c1cccc[n+]1CCO)S2 returned HCMV antiviral -97.1*, FMDV antiviral inconclusive, SARS PLP yeast -1.5% and HCV inh inconclusive.
Screening COc1ccc(CNCC(O)(c2ccc(F)cc2)c2ccc(F)cc2)cc1OC returned HCMV antiviral inconclusive, FMDV antiviral inconclusive, SARS PLP yeast -1.8% and HCV inh inconclusive.
Screening COc1ccc(N2C(=O)C3C(C2=O)C(C(=O)c2ccc(Cl)cc2)N2CCCC32)cc1 (stereo unspecified) returned Marburg entry inh inconclusive, HCMV antiviral -60.1*, Lassa entry inh 7.9%, FMDV antiviral inconclusive, SARS PLP yeast 1.1% and HCV inh 4.5%.
COC(=O)C1(O)CC(c2ccccc2)C(C(=O)c2ccccc2)N1c1ccc(F)cc1 (stereo unspecified) was read as HCMV antiviral -29.7.
`COc1cccc2c(Cl)c(CCCl)c(C)nc12` gave Marburg entry inh inconclusive, HCMV antiviral -68.5*, Lassa entry inh -26.5%[46.1 µM], FMDV antiviral -4.3%, SARS PLP yeast 2.0% and HCV inh -20.2%.
For CC(NS(=O)(=O)c1ccc2ccccc2c1)c1ccccn1 (stereo unspecified) the results were HCMV antiviral -14.9, FMDV antiviral 7.4%, SARS PLP yeast -3.0% and HCV inh 3.2%.
For CCOCCCNC(=O)C(NC(=O)c1ccc(NC(C)=O)cc1)c1ccc(C)cc1 (stereo unspecified) the results were Marburg entry inh inconclusive, HCMV antiviral 26.5, Lassa entry inh 3.9%, FMDV antiviral 11.0%, SARS PLP yeast 2.9% and HCV inh 3.9%.
`O=C(c1ccc2c(c1)N(Cc1cccc(Cl)c1)C(=O)c1ccccc1S2(=O)=O)N1CCCCCC1` gave HCMV antiviral -65.5*, Lassa entry inh inconclusive and FMDV antiviral 2.7%.
`CCC(C)NC(=O)Cn1c(=O)n(CC2CCC(C(=O)NC)CC2)c(=O)c2sccc21` (stereo unspecified) gave HCMV antiviral 8.8, Lassa entry inh -1.9%[46.1 µM] and FMDV antiviral -11.2%.
`COc1ccc(C(=O)/C=C/NCc2ccc(C)cc2)cc1` gave Marburg entry inh -3.5%, HCMV antiviral -60.5*, Lassa entry inh inconclusive, FMDV antiviral 12.5% and HCV inh -27.9%.
For Cc1c(Cl)ccc2c(C(N)=O)cc(-c3ccccn3)nc12 the results were Marburg entry inh inconclusive, HCMV antiviral 25.5, Lassa entry inh 8.6%, FMDV antiviral -15.1%, SARS PLP yeast -2.1% and HCV inh 9.0%.
`COc1ccc(-c2csc(Nc3ccccc3)[n+]2CC(O)c2ccc([N+](=O)[O-])cc2)cc1` (stereo unspecified) gave HCMV antiviral 7.6, FMDV antiviral inconclusive, SARS PLP yeast -1.1% and HCV inh 8.91µM*.
For CCCc1cc(N2CCN(c3ccc(OC)cc3)CC2)n2cnnc2n1 the results were Marburg entry inh -29.5%[46.1 µM], HCMV antiviral -78.4*, Lassa entry inh -20.3%[46.1 µM] and FMDV antiviral inconclusive.
Screening CCCCCCCN1N=C(C)C(C(=O)c2ccccc2)C1=O (stereo unspecified) returned Marburg entry inh inconclusive, HCMV antiviral 38.5, Lassa entry inh -19.4%, FMDV antiviral -21.6%, SARS PLP yeast 10µM* and HCV inh 8.3%.
Screening CS(=O)(=O)Nc1cccc(NC(=O)c2cccc3c(-c4cccc(C(N)=O)c4)coc23)c1 returned HCMV antiviral 51.8 and FMDV antiviral -21.0%.

Source: PubChem BioAssay (National Center for Advancing Translational Sciences (NCATS))
